Assay results: PubChem BioAssay AID504841 (National Center for Advancing Translational Sciences (NCATS), 2011)
Several values for one entry are separate records, joined by “and”; a condition that tells them apart may be missing. Identical values can stand only once. The whole screen tested about 1,100 compounds, of which about 160 (15%) were called active. Roughly 36% stayed inconclusive and do not appear here. Calls come from the whole dose curve; as a rule, active = well fitted inhibition curve with a large enough effect; inconclusive = small, poorly fitted or top-dose-only effect; inactive = no such curve, though single readings can be large or run the other way. A selection follows.

These molecules were tested against ATP-dependent DNA helicase Q1 (Homo sapiens) (UniProt P46063) (assay: Confirmation qHTS Assay for Inhibitors of RecQ-Like Dna Helicase 1 (RECQ1) - Round 2 Cherry Picks). Conditions: recombinant RECQ1 DNA unwinding, red fluorescence; series mostly up to 119 µM; activity, negative = inhibition: at the top concentration.
Text: Survival of cells and the faithful propagation of the genome depend on elaborate mechanisms of detecting and repairing DNA damage. Treatment of advanced cancer relies on radiation therapy or chemotherapy, which kill cancer cells by causing extensive DNA damage. It is often found, that cancer cells develop resistance to therapy through enhanced activity of DNA repair functions; this has led to an increased interest in developing drugs that interfere with DNA repair, which could sensitize cancer cells to conventional therapy. This validation qHTS assay pertains to human RECQ1, which is important in resolving abnormal DNA structures formed during replication or homologous recombination. Shutting down the expression of RECQ1 leads to chromosomal instability and higher radiation sensitivity in cultured cells. […] The validation assay was a fluorescence quenching based kinetic qHTS for RECQ1 Helicase DNA unwinding. The activity was measured as ATP-dependent separation of a 20-bp DNA duplex extended by 30-nt single-stranded tails (forked duplex). The forked DNA substrate was tagged with rhodamine fluorophore (carboxytetramethyl rhodamine, TAMRA) and BHQ-2 (Black Hole Quencher 2) dark quencher. Strand separation results in an increase in the fluorescence of TAMRA (excitation 525 nm, emission 598 nm). This substrate construct operates in a red-shifted region where very few compound library members have been noted to fluoresce (PubChem AIDs 593 and 594). An additional feature of the assay is the inclusion of 2.5 ug/ml poly (dIdC), to reduce interference by compounds such as DNA intercalators, a major source of false inhibitors. NIH Chemical Genomics Center [NCGC] NIH Molecular Libraries Probe Centers Network [MLPCN] MLPCN Grant: MH087284-01 Assay Submitter (PI): Opher Gileadi, Structural Genomics Consortium, University of Oxford
Three uL of reaction buffer (25 mM Tris-HCl (pH 8.0), 5 mM NaCl, 2 mM MgCl2, 1mM DTT, 0.01% Tween- 20, and 2.5 ug/ml poly(dI-dC), including enzyme (50 nM RECQ1T1), were dispensed into a 1536-well Greiner black assay plate via solenoid-valve based nanoliter dispensers. Compounds (23 nl each in columns 5-48) and control (23 nl each in column 2 as dose-response) were transferred via a Kalypsys pintool equipped with a 1536-pin array. The plates were incubated for 15 min at room temperature, and then 1 ul of substrates (200 nM DNA and 2 mM ATP, final concentrations) was added to start the reaction. The plate was transferred into a ViewLux high-throughput CCD imager where the reaction progress was measured in a discontinuous kinetic mode (two reads spaced 2 hours apart, with intermediate room temperature incubation of the covered assay plate) by using standard red-fluorescence optics (excitation filter 525 nm, emission filter 598 nm). Enzyme-free and vehicle (DMSO) controls were included for signal normalization.
% is set by controls: 0 for no effect and ±100 for the full control effect; potency is the fitted concentration of half-maximal effect.
Note: nearly all actives have a fitted effect of over 50% in size.

Sequence of ATP-dependent DNA helicase Q1 (Homo sapiens) (P46063 whole entry, looked up): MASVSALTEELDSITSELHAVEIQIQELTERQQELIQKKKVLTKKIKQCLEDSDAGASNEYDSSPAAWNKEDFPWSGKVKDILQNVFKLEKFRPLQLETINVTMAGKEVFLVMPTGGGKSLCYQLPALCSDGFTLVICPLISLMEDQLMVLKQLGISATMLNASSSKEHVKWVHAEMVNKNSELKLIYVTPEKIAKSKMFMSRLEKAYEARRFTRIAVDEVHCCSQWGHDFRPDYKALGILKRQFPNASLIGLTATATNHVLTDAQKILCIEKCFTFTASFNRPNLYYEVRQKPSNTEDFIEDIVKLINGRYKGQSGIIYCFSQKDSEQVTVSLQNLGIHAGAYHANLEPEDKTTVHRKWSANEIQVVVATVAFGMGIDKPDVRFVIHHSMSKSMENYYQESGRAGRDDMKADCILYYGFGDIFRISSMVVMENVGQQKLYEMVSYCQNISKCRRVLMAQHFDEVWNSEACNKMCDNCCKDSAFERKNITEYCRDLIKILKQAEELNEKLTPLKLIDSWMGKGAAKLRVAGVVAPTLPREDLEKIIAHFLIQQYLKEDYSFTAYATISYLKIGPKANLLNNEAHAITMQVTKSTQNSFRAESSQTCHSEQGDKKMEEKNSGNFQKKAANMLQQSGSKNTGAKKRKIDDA

| Structure (SMILES) | activity, negative = inhibition | Potency |
| --- | --- | --- |
| Oc1c(C=Nc2cccc3nsnc23)ccc2ccccc12 | – | 39.8 µM (active) |
| COc1ccc(/C(N)=N/OC(=O)CCCc2ccccc2)cc1 | -17.6% (inactive) | – |
| COc1ccc(Cl)cc1C(=O)NNC(=S)NC(=O)/C=C/c1ccco1 | -2.87% (inactive) | – |
| CC(C)C1N=C2c3ccccc3N=C(SCC(=O)c3ccc(O)c(O)c3)N2C1=O (stereo not drawn) | – | 3.16 µM (active) |
| COc1c(O)cc2oc(-c3ccc(O)c(O)c3)cc(=O)c2c1O | – | 4.47 µM (active) and 2 µM (active) |
| Cc1ccc(Cc2cnc(N)s2)o1 | -4.53% (inactive) | – |
| CC(Oc1cccc(NC(=O)c2cccs2)c1)C(=O)c1ccccc1 (stereo not drawn) | -15.7% (inactive) | – |
| COc1ccc2[nH]c3c(C)c4cc[n+](C)cc4c(C)c3c2c1 | – | 2.51 µM (active) |
| NC1=NC(=O)C(Cc2cccc(Cl)c2Cl)S1 (stereo not drawn) | -8.17% (inactive) | – |
| CCc1ccc2nc3sc(C(=O)Nc4nnc(CC)s4)c(N)c3cc2c1 | – | 39.8 µM (active) |
| O=C(CSc1ccc(-c2ccco2)nn1)NCc1ccc2c(c1)OCO2 | -23.4% (inactive) | – |
| CC(C)Cn1c(N)c(C(=O)NCc2cccs2)c2nc3ccccc3nc21 | -24.6% (inactive) | – |
| COc1ccc(OCC(=O)Nc2nnc(-c3ccco3)s2)cc1 | -18.5% (inactive) | – |
| COCCNC(=O)Nc1ccc2nc(-c3ccco3)c(-c3ccco3)nc2c1 | -28.3% (inactive) | – |
| CCc1cc(C(c2ccccc2OC)N2CCOCC2)c(NC(=O)c2ccccc2)s1 (stereo not drawn) | -9.28% (inactive) | – |
| O=C1c2ccccc2C(=O)N1Cc1cc(-c2ccccc2Cl)no1 | -18% (inactive) | – |
| Cc1cccc(-n2nc3c(c2NC(=O)c2ccc(Br)o2)CSC3)c1C | -41.9% (inactive) | – |

| Structure (SMILES) | activity, negative = inhibition | Potency |
| --- | --- | --- |
| CCC(c1nnnn1Cc1ccco1)N(Cc1cc2cc(OC)ccc2[nH]c1=O)C1CCCCC1 (stereo not drawn) | -21.4% (inactive) | – |
| Cc1ccnc2nc(C(=O)Nc3nnc(-c4ccccc4)o3)nn12 | -16.8% (inactive) | – |
| CN1C(=O)/C(=C/c2ccco2)SC1=Nc1cccc(C(=O)O)c1 | -25.9% (inactive) | – |
| O=C(NCCN1C(=O)S/C(=C\c2cccnc2)C1=O)c1ccc(S(=O)(=O)N2CCCC2)cc1 | -0.658% (inactive) | – |
| Oc1ccc(N=Cc2sc3ccccc3c2Cl)cc1 | -11.5% (inactive) | – |
| c1ccc2c(NC3C4CC5CC(C4)CC3C5)nc(N3CCOCC3)nc2c1 (stereo not drawn) | -24.3% (inactive) | – |
| O=C(CN1CCN(c2ccc(O)cc2)CC1)Nc1cc(S(=O)(=O)N2CCOCC2)ccc1Cl | -16.7% (inactive) | – |
| CCN(CC)c1ccc2oc(=O)c(C)nc2c1 | – | 50.1 µM (active) |
| COC(C(=O)Nc1ccc(S(=O)(=O)Nc2ccc(C)c(C)c2)cc1)c1ccccc1 (stereo not drawn) | -14.3% (inactive) | – |
| COc1cccc(NC(=S)C(C#N)=C2N(C)c3ccccc3N2C)c1 | -0.219% (inactive) | – |
| COC(=O)Cc1cc(=O)n(-c2nc3ccccc3s2)[nH]1 | -11.9% (inactive) | – |
| O=C(NCCCN1CCCCCC1)c1ccc(N2CCCC2=O)cc1 | -2.14% (inactive) | – |
| COc1cc(C(=O)NCc2nnc(SCC(=O)Nc3nc4ccc(C)cc4s3)o2)cc(OC)c1OC | -7.03% (inactive) | – |
| COc1ccc(NC(=O)CSc2nc(NS(=O)(=O)c3ccc(C)cc3)cc(=O)[nH]2)cc1 | -17.4% (inactive) | – |
| CCCCOC(=O)c1ccc(NC(c2ccc(C)cc2)P(=O)(OC)OC)cc1 (stereo not drawn) | -16.6% (inactive) | – |
| CCC(C)Cn1c(O)cc2nn(-c3nc4ccccc4s3)c(=O)c-2c1C (stereo not drawn) | 0.169% (inactive) | – |
